According to the supplement of paper PMC9262897, “Low-cost anti-mycobacterial drug discovery using engineered E. coli” (Nature Communications, 2022):
Where a name gives a salt, the structure may show the parent alone. ± gives the standard deviation of the averaged measurements.

Tests used:
Assay in all cases: growth (OD600 after 10 h); higher = more growth (less inhibition)
[1] = test system: E. coli TESEC Alr+ wild-type control; settings: compound 0.1 mM; raw OD600 reference: median of DMSO wells 0.241, cell-free background 0.041
Experimental: (§1)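 TESEC Mtb Alr E. coli, or the Alr+ wild-type control, in 384-well plates with Prestwick library compounds at 0.1 mM and 1% DMSO, across arabinose induction levels of 1E3 to 1E7 nM. Growth is read as OD600 after 10 h at 37 °C in triplicate biological replicates.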

[2] = test system: E. coli TESEC Mtb Alr; settings: compound 0.1 mM
Experimental: as §1

[3] = test system: E. coli TESEC Mtb Asd; settings: compound 0.1 mM
Experimental: (§2)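 TESEC E. coli strains in which the native enzyme is deleted and replaced by arabinose-inducible Mtb Asd, DapB, CysH or TrpD, each grown in its selective medium. Strains were screened against the Prestwick library at 0.1 mM and 1% DMSO in 384-well format at low and high arabinose induction. Growth is read as OD600 after 10 h in triplicate.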

[4] = test system: E. coli TESEC Mtb DapB; settings: compound 0.1 mM
Experimental: as §2

[5] = test system: E. coli TESEC Mtb Alr; settings: compound 0.1 mM; remark: listed apart in the source
Experimental: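 TESEC Mtb Alr E. coli (ΔaraC ΔtolC ΔentC Δalr ΔdadX, arabinose-inducible Mtb Alr) or the Alr+ wild-type control strain, grown in defined M9-fructose medium without D-alanine in 96-well plates with Prestwick library compounds at 0.1 mM and 1% DMSO. Low Alr induction is 0.1 µM arabinose and high induction is 10 mM arabinose.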

[6] = arabinose 1000 nM, raw OD600 reference: median of DMSO wells 0.294, cell-free background 0.041
[7] = arabinose 10000 nM, raw OD600 reference: median of DMSO wells 0.264, cell-free background 0.041
[8] = arabinose 100000 nM, raw OD600 reference: median of DMSO wells 0.201, cell-free background 0.041
[9] = arabinose 1000000 nM, raw OD600 reference: median of DMSO wells 0.193, cell-free background 0.041
[10] = arabinose 10000000 nM, raw OD600 reference: median of DMSO wells 0.146, cell-free background 0.041
[11] = arabinose induction (level): High, raw OD600 reference: median of DMSO wells 0.331, cell-free background 0.041
[12] = arabinose induction (level): Low, raw OD600 reference: median of DMSO wells 0.417, cell-free background 0.041
[13] = arabinose induction (level): High, raw OD600 reference: median of DMSO wells […], cell-free background 0.041
[14] = arabinose induction (level): Low, raw OD600 reference: median of DMSO wells 0.227, cell-free background 0.041
[15] = arabinose 100 nM, raw OD600 reference: median of DMSO wells 0.413, cell-free background 0.052
[16] = arabinose 10000000 nM, raw OD600 reference: median of DMSO wells […], cell-free background 0.052

| Structure (SMILES) | growth [1] | growth [2, 6] | growth [2, 7] | growth [2, 8] | growth [2, 9] | growth [2, 10] | growth [3, 11] | growth [3, 12] | growth [4, 13] | growth [4, 14] | growth [5, 15] | growth [5, 16] |
| --- | --- | --- | --- | --- | --- | --- | --- | --- | --- | --- | --- | --- |
| Cc1cc2c(s1)Nc1ccccc1N=C2N1CCN(C)CC1 [Olanzapine] | 0.207 ± 0.0059 | 0.286 ± 0.014 | 0.267 ± 0.0071 | 0.183 ± 0.015 | 0.158 ± 0.006 | 0.136 ± 0.0056 | 0.305 ± 0.043 | 0.457 ± 0.018 | 0.213 ± 0.029 | 0.249 ± 0.026 | 0.403 ± 0.014 | 0.319 ± 0.01 |
| CCN(CC)C(=O)c1ccc(O)c(OC)c1 [Ethamivan] | 0.24 ± 0.0033 | 0.295 ± 0.0045 | 0.249 ± 0.0036 | 0.232 ± 0.013 | 0.181 ± 0.0058 | 0.138 ± 0.0057 | 0.388 ± 0.079 | 0.397 ± 0.041 | 0.196 ± 0.0081 | 0.2251 ± 0.0019 | 0.406 ± 0.013 | 0.356 ± 0.02 |
| Cc1c(N)c(=O)n(-c2ccccc2)n1C [Ampyrone] | 0.25 ± 0.0062 | 0.289 ± 0.008 | 0.267 ± 0.019 | 0.217 ± 0.02 | 0.187 ± 0.0029 | 0.146 ± 0.007 | 0.368 ± 0.033 | 0.446 ± 0.01 | 0.175 ± 0.0078 | 0.209 ± 0.011 | 0.414 ± 0.0049 | 0.3598 ± 0.0033 |
| CC/C(=C(/CC)c1ccc(O)cc1)c1ccc(O)cc1 [Diethylstilbestrol] | 0.0422 ± 0.0023 | 0.04 ± 0.0015 | 0.0413 ± 0.0044 | 0.0436 ± 0.0041 | 0.0394 ± 0.00096 | 0.0457 ± 0.0042 | 0.169 ± 0.011 | 0.0743 ± 0.016 | 0.171 ± 0.013 | 0.198 ± 0.012 | 0.0551 ± 0.0059 | 0.0557 ± 0.0043 |
| NS(=O)(=O)Cc1noc2ccccc12 [Zonisamide] | 0.252 ± 0.013 | 0.301 ± 0.012 | 0.2543 ± 0.0014 | 0.203 ± 0.0022 | 0.19 ± 0.0041 | 0.139 ± 0.0077 | 0.296 ± 0.019 | 0.389 ± 0.02 | 0.201 ± 0.0092 | 0.234 ± 0.012 | 0.406 ± 0.0079 | 0.353 ± 0.018 |
| COc1cc([S+](C)[O-])ccc1-c1nc2cccnc2[nH]1 (centres undefined) [Sulmazole] | 0.227 ± 0.0056 | 0.282 ± 0.023 | 0.264 ± 0.0096 | 0.161 ± 0.027 | 0.2 ± 0.0059 | 0.1223 ± 0.00055 | 0.231 ± 0.039 | 0.387 ± 0.049 | 0.18 ± 0.0052 | 0.209 ± 0.0037 | 0.392 ± 0.0053 | 0.342 ± 0.034 |
| CC(C)(O/N=C(\C(=O)N[C@@H]1C(=O)N2C(C(=O)[O-])=C(C[n+]3ccccc3)CS[C@H]12)c1csc(N)n1)C(=O)O [Ceftazidime pentahydrate] | 0.0434 ± 0.00087 | 0.0435 ± 0.0041 | 0.0396 ± 0.0004 | 0.0423 ± 0.0036 | 0.0575 ± 0.00086 | 0.0674 ± 0.0023 | 0.113 ± 0.0029 | 0.0679 ± 0.011 | 0.167 ± 0.072 | 0.0547 ± 0.0049 | 0.0467 ± 0.002 | 0.0727 ± 0.0092 |
| CC(C[N+](C)(C)C)OC(N)=O (centres undefined) [Bethanechol chloride] | 0.24 ± 0.0039 | 0.283 ± 0.0042 | 0.28 ± 0.0036 | 0.195 ± 0.014 | 0.222 ± 0.021 | 0.139 ± 0.0046 | 0.373 ± 0.07 | 0.381 ± 0.028 | 0.2 ± 0.024 | 0.242 ± 0.025 | 0.438 ± 0.0061 | 0.349 ± 0.006 |
| CN1C(C(=O)Nc2ccccn2)=C(O)c2ccccc2S1(=O)=O [Piroxicam] | 0.195 ± 0.0024 | 0.229 ± 0.0073 | 0.253 ± 0.0061 | 0.18 ± 0.013 | 0.127 ± 0.0038 | 0.155 ± 0.003 | 0.321 ± 0.013 | 0.282 ± 0.042 | 0.181 ± 0.015 | 0.227 ± 0.068 | 0.362 ± 0.1 | 0.259 ± 0.016 |
| Brc1c(NC2=NCCN2)ccc2nccnc12 [Brimondine L-Tartrate] | 0.209 ± 0.0033 | 0.2878 ± 0.0023 | 0.26 ± 0.0099 | 0.187 ± 0.016 | 0.172 ± 0.011 | 0.152 ± 0.0034 | 0.271 ± 0.038 | 0.368 ± 0.061 | 0.19 ± 0.02 | 0.237 ± 0.033 | 0.416 ± 0.015 | 0.343 ± 0.004 |
| NS(=O)(=O)c1cc(C(=O)O)c(NCc2ccco2)cc1Cl [Furosemide] | 0.244 ± 0.0029 | 0.303 ± 0.0075 | 0.2547 ± 0.00051 | 0.242 ± 0.024 | 0.18 ± 0.0021 | 0.148 ± 0.0056 | 0.353 ± 0.011 | 0.408 ± 0.054 | 0.181 ± 0.0028 | 0.194 ± 0.0081 | 0.406 ± 0.012 | 0.353 ± 0.014 |
| CNC(=C[N+](=O)[O-])NCCSCc1ccc(CN(C)C)o1 [Ranitidine hydrochloride] | 0.235 ± 0.0096 | 0.283 ± 0.015 | 0.252 ± 0.0043 | 0.203 ± 0.0086 | 0.179 ± 0.0036 | 0.1447 ± 0.0011 | 0.323 ± 0.037 | 0.455 ± 0.058 | 0.191 ± 0.011 | 0.234 ± 0.032 | 0.408 ± 0.0097 | 0.338 ± 0.0081 |
| COC(=O)Nc1nc2ccc(SC(C)C)cc2[nH]1 [Methiazole] | 0.244 ± 0.0029 | 0.278 ± 0.0056 | 0.271 ± 0.0072 | 0.195 ± 0.013 | 0.219 ± 0.0056 | 0.151 ± 0.0024 | 0.365 ± 0.093 | 0.33 ± 0.048 | 0.204 ± 0.019 | 0.235 ± 0.035 | 0.427 ± 0.0091 | 0.37 ± 0.025 |
| CC(CN(C)C)C(C)(O)Cc1ccc(Cl)cc1 (centres undefined) [Clobutinol hydrochloride] | 0.221 ± 0.0026 | 0.263 ± 0.018 | 0.265 ± 0.0075 | 0.197 ± 0.0069 | 0.181 ± 0.0066 | 0.142 ± 0.013 | 0.222 ± 0.015 | 0.353 ± 0.1 | 0.187 ± 0.0091 | 0.222 ± 0.026 | 0.405 ± 0.0082 | 0.3421 ± 0.0029 |
| CN1CCN(CCCN2c3ccccc3Sc3ccc(C(F)(F)F)cc32)CC1 [Trifluoperazine dihydrochloride] | 0.0402 | 0.03983 ± 0.00032 | 0.03903 ± 0.00012 | 0.04003 ± 5.8e-05 | 0.03933 ± 5.8e-05 | 0.0403 ± 0.0001 | 0.0513 ± 0.00026 | 0.054 ± 0.0007 | 0.04873 ± 0.00025 | 0.171 ± 0.11 | 0.26 ± 0.19 | 0.0509 ± 0.00026 |
| CC(=O)Nc1ccc(OCC(O)CNC(C)C)cc1 (centres undefined) [Practolol] | 0.244 ± 0.0047 | 0.307 ± 0.0096 | 0.257 ± 0.0077 | 0.229 ± 0.04 | 0.19 ± 0.016 | 0.145 ± 0.0028 | 0.408 ± 0.04 | 0.424 ± 0.027 | 0.177 ± 0.0065 | 0.22 ± 0.025 | 0.402 ± 0.014 | 0.361 ± 0.0065 |
| c1ccc(CN(CC2=NCCN2)c2ccccc2)cc1 [Antazoline hydrochloride] | 0.2355 ± 0.0022 | 0.279 ± 0.02 | 0.254 ± 0.0091 | 0.194 ± 0.021 | 0.167 ± 0.0018 | 0.14 ± 0.0039 | 0.355 ± 0.017 | 0.441 ± 0.017 | 0.185 ± 0.01 | 0.225 ± 0.043 | 0.412 ± 0.0059 | 0.364 ± 0.015 |
